# Test results published in ChEMBL document CHEMBL1157539, “Thousands of chemical starting points for antimalarial lead identification” (Nature, 2010).
# Columns and labels:
# Type in all cases: functional
# [1] = system: Plasmodium falciparum; experiment: GSK_TCMDC: Inhibition of Plasmodium falciparum 3D7 in whole red blood cells, using parasite LDH activity as an index of growth. Test compounds present at 2uM
# [2] = system: Plasmodium falciparum; experiment: GSK_TCMDC: Inhibition of Plasmodium falciparum Dd2 in whole red blood cells, using parasite LDH activity as an index of growth. Test compounds present at 2uM
# [3] = system: HepG2; experiment: GSK_TCMDC: Percent inhibition of human HepG2 cell line. Test compounds present at 10uM.
SMILES,Inhibition [1] [%],Inhibition [2] [%],Inhibition [3] [%]
CCCCCC(C)N/C(=N/c1cccc(Cl)c1Cl)Nc1ccc(C#N)cc1O (centres undefined),100,98,28
Cc1cnc2ccc(NS(=O)(=O)c3ccc4c(Cl)cccc4c3)cc2c1N1CCNCC1.Cl,100,3,24
CN1CCCC(CN2CCN(Cc3cccc(-c4ccc(-c5nc6ccccc6[nH]5)s4)c3)CC2)C1.O=C(O)C(F)(F)F (centres undefined),99,99,52
CCN(CC)CCCCNc1cc(-c2[nH]c(-c3c(Cl)cccc3Cl)nc2-c2ccc3cc(OC)ccc3c2)ccn1.O=C(O)C(F)(F)F,95,93,23
N#CN1CC[C@H](CS(=O)(=O)c2cccc(Br)c2)C1,88,74,8
CC(C)(CNC(=O)[C@@H]1CCCN(CCOc2ccc(F)c(F)c2)C1)c1nc(-c2ccc(Cl)c(O)c2)c(-c2ccncc2)[nH]1.Cl,100,77,72
CC(=O)Oc1cc(C(=O)Nc2ccc(Cl)cc2)cc2ccccc12,88,47,16
O=C(NC1CCN(Cc2ccccc2)CC1)c1cc(-c2ccncc2)nc2ccc(Cl)cc12,97,27,17
O=C(/C=C/c1ccccc1Cl)Nc1ccc(Br)c(OCCN2CCCCC2)c1.O=C(O)C(=O)O,99,25,11
COc1ccccc1C1CCN(C2CCC(NC(=O)c3cc4ccccc4[nH]3)CC2)CC1 (centres undefined),88,7,49
Cc1ccccc1C1CCN(C2CCC(NC(=O)/C=C/c3c(F)ccc(F)c3F)CC2)CC1 (centres undefined),82,33,37
CCC1CN2CCc3c([nH]c4ccccc34)C2CC1CC1NCCc2cc(OC)c(OC)cc21.Cl (centres undefined),100,83,26
Cc1c(F)cc(C(=O)NC2CC2)cc1-c1ccc2c(cnn2S(=O)(=O)c2ccc(C#N)cc2)c1,97,92,17
CCCCCCCNc1cc(C)nc2ccc(OC)cc12.Cl,100,100,30
C=CCC1OC(=O)c2cc(OC)cc(OC)c21 (centres undefined),95,100,100
O=C(O)C(F)(F)F.c1cc(-c2ccc(CN3CCCC3)cc2)cc(-c2nc3ccccc3[nH]2)c1,100,52,25
O=C(/C=C/c1ccc(Cl)c(Cl)c1)NCCCCCN1CCC(NC(=O)c2ccc(F)cc2)CC1,100,13,14
CCc1cn2c3c(cc(C(=O)N[C@@H](Cc4ccccc4)[C@H](O)CNCc4cccc(C)c4)cc13)N(C)S(=O)(=O)CC2.O=CO,96,98,5
COc1cc(Cc2cnc(N)nc2N)c2ccsc2c1OC.Cl,92,4,5
Brc1cccc(Nc2nccc(Nc3ccc(Oc4ccccc4)cc3)n2)c1.Cl,89,5,0
CCOc1cc(C=Cc2nc(O)c3ccccc3n2)cc(Cl)c1O,83,90,25

SMILES,Inhibition [1] [%],Inhibition [2] [%],Inhibition [3] [%]
O=C(Nc1ccc2c(c1)CCN2C1CCN(Cc2cccc3cc[nH]c23)C1)c1ccco1 (centres undefined),88,86,0
O=C(O)C(F)(F)F.O=[N+]([O-])c1cccc(CNCC2CCN(Cc3ccc(Cl)c(Cl)c3)CC2)c1,100,41,9
CCN(CC)CCCCCNc1c2ccc(Cl)cc2nc2ccc(OC)cc12.Cl,99,99,96
CCCCCCCNC(=O)NCC1CCCN(CCCCCNC(=O)/C=C/c2ccc(Cl)c(Cl)c2)C1 (centres undefined),86,7,98
Cl.O=C(NCCCCN1CCC(c2ccc(OC(F)(F)F)cc2)CC1)c1ccc(NC(=O)c2ccc(Cl)cc2)cc1,99,98,24
CCNC(=O)Nc1ccc(-c2cnc(N)c(-c3nc4ccc(OC)cc4[nH]3)c2)cc1,100,43,51
COCCn1c(SC(C)C(=O)Nc2cc(C(F)(F)F)ccc2Cl)nc2ccccc2c1=O (centres undefined),97,95,8
Cl.O=c1cc(NCCCNCc2scc3c(Cl)cc(C(F)(F)F)nc23)[nH]c2ccccc12,99,21,9
Cl.Cn1cc(Br)c(-c2cccc(Nc3ccnc4cc(-c5nccs5)ccc34)c2)n1,91,32,37
Cc1ccc(Nc2nccc(N(C)c3ccc4c(c3)nc(NC(=O)Cc3ccc(Cl)c(Cl)c3)n4C)n2)cc1S(N)(=O)=O.O=C(O)C(F)(F)F,94,60,71
Cl.O=C(CCCCCCc1ccccc1)Nc1ccc2nc3c(c(NCc4ccccc4)c2c1)CCCC3,100,98,19
CC1CN(C(=O)c2sc3ccccc3c2Cl)CC(C)O1 (centres undefined),100,98,0
COc1cc(NCC2(CNCc3cn(Cc4ccccc4)c4ccccc34)CCCCC2)nc2ccccc12.Cl,95,12,65
O=C(N[C@@H](CC1CCCCC1)C(=O)NC1CCCc2ccccc21)c1ccc(O)c(-c2ccc(Cl)c(Cl)c2)c1 (some centres undefined),98,99,1
COc1ccc(NC(=O)/C=C/c2ccccc2Cl)cc1OCCN1CCC(N(C)C)CC1,89,19,18
O=C(Nc1ccc(Oc2ccccc2)cc1)N1CCC(CCN2CCC(c3c[nH]c4ccccc34)CC2)CC1,100,36,42
COc1ccc(NC(=O)Nc2nc3ccccc3s2)cc1N1CCN(C)CC1,95,22,6
Cc1noc(C)c1-c1cccc(CNCc2cccc(-c3ccc(-c4nc5cccc(C)c5[nH]4)s3)c2)c1.O=C(O)C(F)(F)F,100,75,22
Cc1nc(-c2cccc(Nc3nccc(NCC(O)c4ccccc4C(F)(F)F)n3)c2)cs1 (centres undefined),97,50,48
CC(C)(C)c1ccc(C(=O)NC2CCC(CCN3CCc4ccc(S(C)(=O)=O)cc4CC3)CC2)cc1C(F)(F)F (centres undefined),88,11,54
O=C(O)C(F)(F)F.O=S(=O)(NCCN1CCCC1)c1ccc(-c2ccc(CNC3Cc4ccccc4C3)cc2)cc1,99,91,61

SMILES,Inhibition [1] [%],Inhibition [2] [%],Inhibition [3] [%]
CN1CC[C@@H](Oc2cc(NC(=O)Nc3ccccc3Br)ccc2Cl)C1,100,6,26
O=C(O)C(F)(F)F.c1ccc(CCNc2ccnc(Nc3ccc4[nH]nnc4c3)n2)cc1,100,95,33
O=C(Nc1cccc(-c2ccc(-c3nc4cc(F)ccc4[nH]3)cc2)c1)Nc1ccc(F)c(F)c1F,98,98,53
O=C(Nc1ccccc1)Nc1ccc(-n2ccc(C(F)(F)F)n2)cc1,95,85,15
CS(=O)(=O)CCNCc1nc(-c2ccc3c(=O)[nH]cnc3c2)cs1,86,96,81
O=C(NCCc1ccc(Cl)c(Cl)c1)C1CCCN(C(=O)c2ccc(O)c(-c3ccc(Cl)c(Cl)c3)c2)C1 (centres undefined),96,65,0
O=C(O)C(F)(F)F.O=C1CCCN1CCCNCc1cccc(-c2ccc(-c3nc4cc(C(F)(F)F)ccc4[nH]3)cc2)c1,100,96,15
Cn1c(=O)c2cc(C(=O)NCCCN3CCCCCC3)sc2c2ccccc21,99,99,32
COc1cc2c(cc1S(=O)(=O)c1ccc(NC(=O)Nc3ccc(F)cc3)cc1)CCN(C)CC2.Cl,99,55,0
Cc1[nH]c(C)c(-c2ccc(CCc3ccc(F)cc3F)cc2)c(=O)c1Cl,98,97,5
O=C(Nc1ccc2c(c1)OCO2)c1cc(-c2cccnc2)nc2ccc(Cl)cc12,89,41,9
CCN(CC)CCNc1ccc(Nc2ccnc3cc4ccccc4cc23)cc1,100,99,36
Cl.O=C(Nc1ccc(Cl)cc1)Nc1cccc(-c2cc(CNCCc3ccccc3)oc2-c2ccncc2)c1,100,92,40
Cc1c(CNCCCNc2nc3ccncc3[nH]2)sc(Br)c1Br.Cl,87,1,0
CSCCC(C(=O)O)N1C(=O)c2ccccc2C1=O (centres undefined),91,0,0
Cc1cc(N2CCC(C)CC2)nc2cc(O)ccc12,89,41,31
COc1ccc2c(c1C1CCN(CCCCNC(=O)c3ccc(-c4ccc(Cl)cn4)cc3)CC1)CCCC2,90,49,29
CCOc1cc2c(cc1OCC)C(c1cc(OC)c(O)cc1Cl)NCC2 (centres undefined),100,97,15
O=C(Nc1ccncc1)c1cn(-c2ccccc2)nc1-c1cccs1,98,10,7
CC(=O)Nc1nc(C(=O)Nc2ccc(-c3cccc(-c4nc5cc(F)ccc5[nH]4)c3)cc2)cs1,94,29,86
O=C(Nc1ccc(F)c(C(F)(F)F)c1)NC1CCN(CCCCCNC(=O)C2CC2c2ccc(Cl)c(Cl)c2)CC1 (centres undefined),100,16,96
